# In PubChem BioAssay (NCI):
# About 83,000 compounds went through this panel and 20% of them were active in at least one assay; those are over-represented in the sample as a whole.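 Results are percent growth after 48 hours of single-concentration exposure. 100 means growth as in untreated cells, lower positive values show inhibition; negative values down to -100 show cell death.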 Values without a mark were called inactive. The source made the active and inactive calls. How the source made its calls: active means growth percent below 10; inactive means the rest.
# Test system: HL-60(TB) leukemia
# Experiment: NCI-60 one-dose screen, 48 h (100 = growth as untreated, 0 = no growth, -100 = all killed)
# Details: 10 µM unless noted
row,Compound,growth
1,CCC(CCCN1C(=O)c2ccccc2C1=O)Nc1cc(OC)cc2c(C)ccnc12 (stereo not given),87.4%
2,Cc1ccc(C(c2c(O)c3cc(Br)ccc3[nH]c2=O)c2c(O)c3cc(Br)ccc3[nH]c2=O)cc1,92.2%
3,COc1ccc(/C=C(\C#N)n2nnc3ccccc32)cc1,-13% (active)
4,COc1cc2nc(NC3CCC3)nc(NC3CCN(C(C)C)CC3)c2cc1OC,4.58% (active)
5,c1ccc(-c2n(Cc3ccc4ccccc4n3)cc[n+]2Cc2ccc3ccccc3c2)cc1,-54.3% (active)
6,COc1ccc(/C=C/C(=O)c2ccc(NC(=O)CSc3nnc(-c4cc(-c5ccccc5)nc5ccccc45)n3-c3ccccc3)cc2)cc1,95.9%
7,CN(C)c1nc(-c2ccco2)n2nc(-c3ccc(Cl)cc3)cc2n1,90.8%
8,c1ccc(Nc2ccccn2)nc1,101%
9,O=C(Nc1ccc(-n2cc(-c3ccncc3)c(-c3ccc(Cl)c(O)c3)n2)cc1)Nc1ccc(Cl)c(C(F)(F)F)c1,-10.5% (active)
10,COc1cc2c3c(n(C4CCNCC4)c(=O)c2cc1OC)-c1cc2c(cc1C3=O)OCO2,-50.3% (active)
11,c1ccc(CO[C@H]2CO[C@H]3[C@@H]2OC[C@@H]3Oc2ccc(Nc3ncnc4ccsc34)cc2)cc1,75.7%
12,C=C(C)CCCC(C)CC#N (stereo not given),108%
13,C#Cc1cc(C(=O)Nc2ccc(CN3CCN(C)CC3)c(C(F)(F)F)c2)ccc1C,77.8%
14,COc1c(C)c(C)c(OC)c2c1[nH]c(=O)c1c3cccnc3cn21,112%
15,O=C(Nc1ccc(F)cc1)c1c(NC(=O)C(F)(F)F)sc2c1CCCCC2,17.1%
16,O=C1C=CC(=Nc2cc(Br)c(O)c(Br)c2)C=C1,29.9%
17,COc1cccc2c1O/C(=C\c1c([N+](=O)[O-])ncn1C)C2=O,95.8%
18,CCN(CC)CCCNc1nccc2ccc(Cl)cc12,99.4%
19,COc1ccc2[nH]c(C(=O)N3CCN(C(=O)OCc4ccc5c(Br)cc(Br)c(O)c5n4)CC3)cc2c1,-42.1% (active)
20,COc1ccc(-c2cc(=O)oc3c4c(ccc23)OCN(Cc2ccc(F)cc2)C4)cc1,47.9%

row,Compound,growth
1,O=C(Nc1ccc(N=Cc2ccccc2O)cc1)NC1C=c2ccccc2=CC1 (stereo not given),79.4%
2,N=c1c2c(-c3ccccc3)c(-c3ccccc3)oc2ncn1NC(=O)c1cccnc1,99.7%
3,Cc1cccc2cc(/C=C/C(=O)/C=C/c3ccc(Cl)cc3)c(=O)[nH]c12,44.2%
4,O=C1OCC2=C1C(c1cccc(Cl)c1)c1cc3c(cc1N2CCO)CCC3 (stereo not given),-26.3% (active)
5,CC(=O)OCC1OC(OC2=C(CC=C(C)C)C(=O)c3ccccc3C2=O)C(OC(C)=O)C(OC(C)=O)C1OC(C)=O (stereo not given),-36.7% (active)
6,COc1ccccc1N1CCN(CCCOc2ccc(OCCCN3CCN(c4ccccc4OC)CC3)c(C(=O)c3cc(OC)c(OC)c(OC)c3)c2)CC1,101%
7,O=S(=O)(O)c1ccc(N/N=C/c2ccccc2Cl)cc1,101%
8,CCN1CCN(Cc2ccc(-c3cc4c(N[C@H](C)c5ccccc5)ncnc4[nH]3)cc2)CC1,14.5%
9,COc1ccc(/C=C2\CCCC3=C2N=C2SC=NN2C3c2ccc(OC)c(OC)c2)cc1OC (stereo not given),15%
10,O=C(c1ccccc1)C(CCc1ccccn1)CCc1ccccn1,107%
11,COc1ccc(-c2nnc(-c3ccc4c(c3)nc(-c3ccccc3)n4C3CCCCC3)o2)cc1,17.2%
12,CN(C)c1ncnc2c1ncn2C1CCCCO1 (stereo not given),96.3%
13,COc1nc2ccccc2cc1/C=[N+](\[O-])c1ccccc1,-18.5% (active)
14,COc1ccc(-c2cc(NC(=O)Nc3ccc4ncsc4c3)no2)cc1,90.8%
15,O=C(CCC(=O)c1nc2ncccc2[nH]1)NN1C(=O)CSC1c1ccc(Cl)cc1 (stereo not given),99.6%
16,Fc1ccc(Nc2ncnc3ccc(-c4cnc5[nH]ccc5c4)cc23)cc1Cl,-22.3% (active)
17,Cc1cc(N[C@@H]2CCC[C@H](Nc3ccnc4cc(Cl)ccc34)C2)nc(N2CCCCCC2)n1,-72.5% (active)
18,O=C(/C=C/C12c3ccccc3C(c3ccccc31)C1C(=O)NC(=O)C12)c1ccccc1 (stereo not given),9.79% (active)
19,O=C(CBr)CN1C(=O)c2ccccc2C1=O,103%
20,[2H]C1([2H])CCN(C(=O)C2CC2)c2cc(NS(=O)(=O)c3ccc(-c4cccc(C(N)=O)c4)cc3)ccc21,-0.857% (active)
